# According to PubChem BioAssay (EPA / NIEHS):
# “And” between values parts separate entries of the source, which are not always exact repeats. Equal values may be shown once. Results filed as inconclusive are left out. Where a structure was tested more than once in an assay, its records may differ in their call. The source made the active and inactive calls. Rule for the calls: active = hit-call score of the fitted dose curve at least 0.9, where 1 is the maximum; inconclusive = response in the unintended direction; inactive = score below 0.9.
# Tests used:
# [1] = target: human CYP4F12, CYP4F12 (gene 66002) (UniProt Q9HCS2); assay: NVS_ADME_hCYP4F12: NovaScreen (NVS) CYP450-related Enzyme Activity (ADME) Assay for human CYP4F12 (AID 2283111)
# Outline: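 Recombinant enzyme with a fluorescent substrate, signal read at 0.5 h post-dose; activity loss analysed relative to acetonitrile. Compounds first run in duplicate at 10 uM, with follow-up concentration-response testing of actives.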
# [2] = target: rat CYP2D1, Cyp2d1 (gene 266684) (UniProt P10633); assay: NVS_ADME_rCYP2D1: NovaScreen (NVS) CYP450-related Enzyme Activity (ADME) Assay for rat CYP2D1 (AID 2283122)
# Outline: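 Rat CYP2D1 enzyme activity measured by fluorescence intensity in a cell-free format, 0.75 h post-dosing, acetonitrile as negative control. Screening at 10 uM in duplicate, with actives followed in concentration series up to 20 uM.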
# [3] = target: human Epidermal Growth Factor Receptor (EGFR), EGFR (gene 1956) (UniProt P00533); assay: NVS_ENZ_hEGFR: NovaScreen (NVS) Enzymatic Assay for human Epidermal Growth Factor Receptor (EGFR) (AID 2283151)
# Outline: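 Cell-free kinase assay, fluorescence plus electrophoretic mobility shift separating substrate and product, read 1 hour after dosing; loss of signal vs DMSO. Duplicate screen at 25 uM, then concentration-response to 50 uM.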
# [4] = target: human p21 Activated Kinase 4 (PAK4), PAK4 (gene 10298) (UniProt O96013); assay: NVS_ENZ_hPAK4: NovaScreen (NVS) Enzymatic Assay for human p21 Activated Kinase 4 (PAK4) (AID 2283189)
# Outline: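 Extracted PAK4 enzyme activity read by fluorescence with mobility-shift separation 1 h after chemical addition. Duplicate single-concentration screen at 25 uM, DMSO as negative control.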
# [5] = target: bovine Gamma-Aminobutyric Acid Type A Receptor BDZ, alpha 1 site (GABARa1), GABRA1 (gene 780973) (UniProt P08219); assay: NVS_LGIC_bGABARa1: NovaScreen (NVS) Ligand-Gated Ion Channel Assay for bovine Gamma-Aminobutyric Acid Type A Receptor BDZ, alpha 1 site (GABARa1) (AID 2283321)
# Outline: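 Bovine cortex membrane preparation, benzodiazepine site on GABA-A alpha1; specific radioligand displacement read after 0.75 h by filtration and scintillation. Screen at 25 uM, then singleton titrations up to 50 uM; DMSO baseline.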
# [6] = tested on: rat CYP2B1, gene 24300; assay: NVS_ADME_rCYP2B1: NovaScreen (NVS) CYP450-related Enzyme Activity (ADME) Assay for rat CYP2B1 (AID 2283117)
# Outline: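 Cell-free fluorescence enzyme assay, recombinant rat CYP2B1, 0.75 h after dosing. Single-concentration duplicates at 10 uM preceded concentration series (max 20 uM) for actives; acetonitrile as negative-control baseline.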
# [7] = target: rat Monoamine Oxidase, MAO-B, Central (MAOBC), Maob (gene 25750) (UniProt P19643); assay: NVS_ENZ_rMAOBC: NovaScreen (NVS) Enzymatic Assay for rat Monoamine Oxidase, MAO-B, Central (MAOBC) (AID 2283238)
# Outline: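 Here MAO-B activity in rat brain preparations is quantified radiometrically, counts taken at 1.17 hours. Concentration-response runs reach 50 uM, with plate controls, and values are fitted as loss of signal from the DMSO baseline.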
# [8] = target: Voltage-dependent N-type calcium channel subunit alpha-1B (Rattus norvegicus) (UniProt Q02294); assay: NVS_IC_rCaChN: NovaScreen (NVS) Ion Channel Assay for rat Calcium Channel, Type N (CaChN) (AID 2283317)
# [9] = target: human Caspase 10 (CASP10), CASP10 (gene 843) (UniProt Q92851); assay: NVS_ENZ_hCASP10: NovaScreen (NVS) Enzymatic Assay for human Caspase 10 (CASP10) (AID 2283133)
# Outline: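 Fluorescence-intensity enzyme read-out of E. coli-expressed CASP10 activity, 1 h after compound. Single-point duplicates at 25 uM preceded concentration-response testing (top 50 uM) of hits; inhibition expressed as signal loss versus DMSO.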
# [10] = target: human Aurora Kinase A - serine/threonine-protein Kinase 6 (AurA), AURKA (gene 6790) (UniProt O14965); assay: NVS_ENZ_hAurA: NovaScreen (NVS) Enzymatic Assay for human Aurora Kinase A - serine/threonine-protein Kinase 6 (AurA) (AID 2283142)
# Outline: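 Recombinant human AurA activity read by fluorescence after mobility-shift separation of product from substrate; 1 hour incubation. Chemicals first run in duplicate at 25 uM, then concentration series to 50 uM if over threshold; fitted relative to DMSO.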
# [11] = target: human Raf-1 Proto-Oncogene, serine/threonine Kinase (RAF1), RAF1 (gene 5894) (UniProt P04049); assay: NVS_ENZ_hRAF1: NovaScreen (NVS) Enzymatic Assay for human Raf-1 Proto-Oncogene, serine/threonine Kinase (RAF1) (AID 2283216)
# Outline: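 Single-point screening at 25 uM (duplicate), followed by singleton concentration-response to 50 uM maximum for chemicals exceeding threshold. Enzyme activity from fluorescent substrate-product mobility-shift separation after 1 h, relative to DMSO.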
# Chain of rat CYP2D1, Cyp2d1 (gene 266684) (P10633 whole entry, looked up): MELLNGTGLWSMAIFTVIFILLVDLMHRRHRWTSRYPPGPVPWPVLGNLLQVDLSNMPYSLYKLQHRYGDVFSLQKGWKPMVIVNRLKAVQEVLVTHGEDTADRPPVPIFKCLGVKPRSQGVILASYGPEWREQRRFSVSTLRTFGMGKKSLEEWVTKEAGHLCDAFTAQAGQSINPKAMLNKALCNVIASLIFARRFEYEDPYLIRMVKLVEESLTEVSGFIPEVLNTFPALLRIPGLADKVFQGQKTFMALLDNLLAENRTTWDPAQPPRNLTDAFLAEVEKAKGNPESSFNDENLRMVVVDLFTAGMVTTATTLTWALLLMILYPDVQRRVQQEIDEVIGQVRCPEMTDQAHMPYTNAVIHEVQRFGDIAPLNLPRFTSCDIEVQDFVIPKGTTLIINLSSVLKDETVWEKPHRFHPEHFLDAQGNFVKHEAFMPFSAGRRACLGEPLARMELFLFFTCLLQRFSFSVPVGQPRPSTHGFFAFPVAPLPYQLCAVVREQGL
# Chain of human Caspase 10 (CASP10), CASP10 (gene 843) (Q92851 whole entry, looked up): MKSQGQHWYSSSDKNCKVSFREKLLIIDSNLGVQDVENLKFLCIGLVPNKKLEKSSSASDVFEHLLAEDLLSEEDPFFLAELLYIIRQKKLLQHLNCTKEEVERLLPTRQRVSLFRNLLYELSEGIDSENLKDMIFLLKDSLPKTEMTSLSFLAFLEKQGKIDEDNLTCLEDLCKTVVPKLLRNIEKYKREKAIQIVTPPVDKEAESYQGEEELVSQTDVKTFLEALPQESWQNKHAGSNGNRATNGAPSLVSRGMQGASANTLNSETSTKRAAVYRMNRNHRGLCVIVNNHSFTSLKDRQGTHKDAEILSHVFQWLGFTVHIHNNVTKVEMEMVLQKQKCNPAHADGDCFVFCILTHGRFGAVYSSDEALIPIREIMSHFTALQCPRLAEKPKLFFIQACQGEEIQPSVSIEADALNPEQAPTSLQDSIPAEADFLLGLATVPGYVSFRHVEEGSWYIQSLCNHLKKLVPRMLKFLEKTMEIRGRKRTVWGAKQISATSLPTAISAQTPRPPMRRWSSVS
# Chain of rat Monoamine Oxidase, MAO-B, Central (MAOBC), Maob (gene 25750) (P19643 whole entry, looked up): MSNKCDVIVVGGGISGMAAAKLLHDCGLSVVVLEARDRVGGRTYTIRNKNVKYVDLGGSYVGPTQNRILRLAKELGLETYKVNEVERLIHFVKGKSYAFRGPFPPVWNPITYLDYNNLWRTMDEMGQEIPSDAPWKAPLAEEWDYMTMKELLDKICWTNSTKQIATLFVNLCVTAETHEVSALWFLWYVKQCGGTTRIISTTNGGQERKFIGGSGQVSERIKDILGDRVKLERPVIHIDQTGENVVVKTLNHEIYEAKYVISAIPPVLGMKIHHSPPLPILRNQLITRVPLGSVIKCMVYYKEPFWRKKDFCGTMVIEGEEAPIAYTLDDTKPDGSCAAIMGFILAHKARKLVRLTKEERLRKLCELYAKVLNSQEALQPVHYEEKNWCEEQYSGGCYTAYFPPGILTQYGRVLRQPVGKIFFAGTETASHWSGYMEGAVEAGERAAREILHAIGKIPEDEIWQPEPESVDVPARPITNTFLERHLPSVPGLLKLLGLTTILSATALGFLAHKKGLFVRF
# Chain of human Epidermal Growth Factor Receptor (EGFR), EGFR (gene 1956) (P00533 whole entry, looked up): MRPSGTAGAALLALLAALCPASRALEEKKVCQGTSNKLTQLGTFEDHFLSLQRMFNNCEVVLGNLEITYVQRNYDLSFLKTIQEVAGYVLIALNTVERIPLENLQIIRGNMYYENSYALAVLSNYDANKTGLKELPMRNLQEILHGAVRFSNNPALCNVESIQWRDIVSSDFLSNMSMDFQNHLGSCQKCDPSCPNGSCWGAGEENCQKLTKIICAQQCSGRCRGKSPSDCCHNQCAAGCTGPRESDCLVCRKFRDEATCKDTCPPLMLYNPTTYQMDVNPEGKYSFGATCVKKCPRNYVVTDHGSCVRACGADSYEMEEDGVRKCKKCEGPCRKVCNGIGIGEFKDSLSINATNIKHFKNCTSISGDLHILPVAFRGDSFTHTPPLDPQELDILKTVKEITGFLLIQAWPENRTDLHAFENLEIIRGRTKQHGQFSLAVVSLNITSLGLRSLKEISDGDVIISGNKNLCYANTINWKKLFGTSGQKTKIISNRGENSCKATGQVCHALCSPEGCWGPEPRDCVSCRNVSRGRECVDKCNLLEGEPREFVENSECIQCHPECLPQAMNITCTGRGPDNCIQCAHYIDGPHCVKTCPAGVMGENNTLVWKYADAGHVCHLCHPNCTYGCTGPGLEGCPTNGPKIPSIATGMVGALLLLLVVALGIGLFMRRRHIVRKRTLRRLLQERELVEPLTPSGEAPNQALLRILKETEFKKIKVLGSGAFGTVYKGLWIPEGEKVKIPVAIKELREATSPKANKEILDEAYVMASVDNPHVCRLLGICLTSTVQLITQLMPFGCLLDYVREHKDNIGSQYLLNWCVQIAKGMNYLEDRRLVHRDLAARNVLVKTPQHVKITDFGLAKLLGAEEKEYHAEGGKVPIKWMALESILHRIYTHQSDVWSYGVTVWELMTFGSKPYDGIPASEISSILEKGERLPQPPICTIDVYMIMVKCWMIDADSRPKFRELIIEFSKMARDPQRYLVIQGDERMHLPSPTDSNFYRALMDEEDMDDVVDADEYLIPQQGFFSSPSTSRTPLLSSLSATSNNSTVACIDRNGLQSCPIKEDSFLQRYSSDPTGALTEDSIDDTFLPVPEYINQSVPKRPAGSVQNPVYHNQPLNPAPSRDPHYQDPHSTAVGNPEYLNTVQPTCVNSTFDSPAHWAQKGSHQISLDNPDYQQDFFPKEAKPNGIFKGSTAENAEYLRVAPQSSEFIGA
# Chain of human Raf-1 Proto-Oncogene, serine/threonine Kinase (RAF1), RAF1 (gene 5894) (P04049 whole entry, looked up): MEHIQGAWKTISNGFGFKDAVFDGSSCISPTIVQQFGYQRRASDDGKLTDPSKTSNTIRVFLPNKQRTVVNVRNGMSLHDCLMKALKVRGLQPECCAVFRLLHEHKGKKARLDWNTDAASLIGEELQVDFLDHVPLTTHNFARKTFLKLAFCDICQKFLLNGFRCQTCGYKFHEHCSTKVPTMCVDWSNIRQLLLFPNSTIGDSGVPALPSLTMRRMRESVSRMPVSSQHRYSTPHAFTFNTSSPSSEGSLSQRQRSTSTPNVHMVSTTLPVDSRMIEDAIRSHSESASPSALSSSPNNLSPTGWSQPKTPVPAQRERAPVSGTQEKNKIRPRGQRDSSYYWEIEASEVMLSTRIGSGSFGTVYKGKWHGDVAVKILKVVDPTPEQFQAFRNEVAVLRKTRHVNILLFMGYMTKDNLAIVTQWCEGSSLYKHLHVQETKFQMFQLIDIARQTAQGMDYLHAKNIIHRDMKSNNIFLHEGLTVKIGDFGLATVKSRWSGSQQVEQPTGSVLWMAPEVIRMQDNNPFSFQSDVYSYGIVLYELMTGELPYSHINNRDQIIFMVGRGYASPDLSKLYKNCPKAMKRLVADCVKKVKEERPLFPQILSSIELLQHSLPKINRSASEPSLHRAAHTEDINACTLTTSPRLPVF
# Chain of human p21 Activated Kinase 4 (PAK4), PAK4 (gene 10298) (O96013 whole entry, looked up): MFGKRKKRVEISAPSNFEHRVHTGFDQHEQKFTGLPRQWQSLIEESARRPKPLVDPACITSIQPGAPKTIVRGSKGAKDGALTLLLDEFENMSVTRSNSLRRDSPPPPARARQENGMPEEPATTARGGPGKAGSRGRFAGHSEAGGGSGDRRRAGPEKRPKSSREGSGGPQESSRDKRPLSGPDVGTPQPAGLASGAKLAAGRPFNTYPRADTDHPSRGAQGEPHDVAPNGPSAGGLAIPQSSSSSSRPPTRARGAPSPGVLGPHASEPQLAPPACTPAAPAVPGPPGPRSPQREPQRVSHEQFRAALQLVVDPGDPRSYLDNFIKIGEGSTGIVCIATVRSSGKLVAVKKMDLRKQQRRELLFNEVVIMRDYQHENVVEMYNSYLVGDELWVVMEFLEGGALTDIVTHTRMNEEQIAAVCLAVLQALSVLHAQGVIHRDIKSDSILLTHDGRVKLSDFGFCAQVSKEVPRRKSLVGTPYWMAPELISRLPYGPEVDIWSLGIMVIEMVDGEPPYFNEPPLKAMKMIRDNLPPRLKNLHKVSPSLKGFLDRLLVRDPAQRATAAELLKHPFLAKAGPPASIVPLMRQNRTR
# Chain of human Aurora Kinase A - serine/threonine-protein Kinase 6 (AurA), AURKA (gene 6790) (O14965 whole entry, looked up): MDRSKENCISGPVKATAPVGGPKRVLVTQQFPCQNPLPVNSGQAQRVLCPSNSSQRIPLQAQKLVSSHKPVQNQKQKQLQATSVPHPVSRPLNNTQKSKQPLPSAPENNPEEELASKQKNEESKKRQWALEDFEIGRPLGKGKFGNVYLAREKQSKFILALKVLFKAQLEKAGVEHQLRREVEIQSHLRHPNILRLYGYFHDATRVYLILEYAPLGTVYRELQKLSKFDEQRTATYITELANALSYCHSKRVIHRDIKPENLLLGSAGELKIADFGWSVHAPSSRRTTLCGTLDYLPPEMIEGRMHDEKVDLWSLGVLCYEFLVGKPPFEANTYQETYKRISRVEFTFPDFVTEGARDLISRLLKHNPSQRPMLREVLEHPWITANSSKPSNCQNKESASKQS
# Chain of bovine Gamma-Aminobutyric Acid Type A Receptor BDZ, alpha 1 site (GABARa1), GABRA1 (gene 780973) (P08219 whole entry, looked up): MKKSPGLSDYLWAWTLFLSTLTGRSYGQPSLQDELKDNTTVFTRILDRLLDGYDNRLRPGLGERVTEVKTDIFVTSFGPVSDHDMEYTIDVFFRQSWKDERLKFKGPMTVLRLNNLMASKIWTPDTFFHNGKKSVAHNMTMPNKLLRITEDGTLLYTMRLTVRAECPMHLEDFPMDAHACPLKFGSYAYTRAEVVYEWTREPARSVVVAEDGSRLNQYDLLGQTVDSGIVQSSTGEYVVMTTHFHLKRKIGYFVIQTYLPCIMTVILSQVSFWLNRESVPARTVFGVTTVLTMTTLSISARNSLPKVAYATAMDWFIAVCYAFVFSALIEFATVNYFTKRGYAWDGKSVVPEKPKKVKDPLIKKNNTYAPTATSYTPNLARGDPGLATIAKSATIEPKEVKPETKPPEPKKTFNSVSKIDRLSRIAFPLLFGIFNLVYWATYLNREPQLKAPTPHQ
smiles,measurement,setting,value
CC(C)(c1ccc(O)cc1)c1ccc(O)cc1,AC50,[1],4.07 µM (active)
same,AC50,[2],10 µM (active)
same,outcome,[3],inactive
same,outcome,[4],inactive
same,outcome,[5],inactive
O=c1c(-c2ccc(O)cc2)coc2cc(O)cc(O)c12,outcome,[6],inactive
same,AC50,[7],31.1 µM (active) and 25 µM (active)
CCCCCCCCCC(=O)O,AC50,[1],2.83 µM (active)
same,AC50,[5],19.7 µM (active)
CC1(C)C(=O)N(Br)C(=O)N1Br,AC50,[1],2.18 µM (active)
Cc1nc(-c2ccc3c(c2)CCN(CCC2CCC(NC(=O)/C=C/c4ccc(F)cc4)CC2)CC3)no1 (centres undefined),outcome,[1],inactive
COC(=O)CSc1cc(N=c2sc(=O)n3n2CCCC3)c(F)cc1Cl,outcome,[8],inactive
same,outcome,[5],inactive
CSc1ccc(Oc2ccc(S(N)(=O)=O)cc2CN(C)C)cc1C,AC50,[1],8.72 µM (active)
N#CSCSc1nc2ccccc2s1,AC50,[6],3.96 µM (active)
same,AC50,[2],0.926 µM (active)
same,outcome,[7],inactive
CCN(CC)CCOc1ccc(C(=C(Cl)c2ccccc2)c2ccccc2)cc1,AC50,[6],7.35 µM (active) and 7.71 µM (active)
same,outcome,[6],inactive
Cc1nn(C)c(Oc2ccccc2)c1C=NOCc1ccc(C(=O)OC(C)(C)C)cc1,outcome,[2],inactive
CN(C)c1ccc(C(=C2C=CC(=[N+](C)C)C=C2)c2ccc(N(C)C)cc2)cc1,outcome,[9],inactive
O=C(O)Cn1c(=O)n(Cc2ccc(Br)cc2F)c(=O)c2ccc(Cl)cc21,outcome,[8],inactive
NC(=NCCCCCCN=C(N)/N=C(\N)Nc1ccc(Cl)cc1)/N=C(\N)Nc1ccc(Cl)cc1,AC50,[6],5.93 µM (active)
C=CCCCCCCCCCCCC,outcome,[4],inactive
COc1cc(C(=O)NC2CCN(C)CC2)ccc1Nc1ncc2c(n1)N(C1CCCC1)CC(F)(F)C(=O)N2C,outcome,[10],inactive
same,AC50,[3],12.2 µM (active)
same,outcome,[4],inactive
CN(C)c1ccc(N=NS(=O)(=O)O)cc1,outcome,[10],inactive
same,outcome,[11],inactive
CCCCCCCCCCCCCC[P+](CCCC)(CCCC)CCCC,AC50,[6],6.5 µM (active)
same,AC50,[4],14.5 µM (active)
Oc1ccc2ccccc2c1,AC50,[10],36.6 µM (active)
same,AC50,[7],14.4 µM (active)
O=Cc1ccccc1C=O,outcome,[4],inactive
same,outcome,[8],inactive
COCCOC[C@H](CC1(C(=O)NC2CCC(C(=O)O)CC2)CCCC1)C(=O)Oc1ccc2c(c1)CCC2 (some centres undefined),outcome,[8],inactive
CC[C@H](c1ccc(O)cc1)[C@@H](CC)c1ccc(O)cc1,AC50,[11],38.5 µM (active)
Oc1cc2ccccc2c2ccccc12,AC50,[9],11.1 µM (active)
CCCCCCCCCCCCCCCCOS(=O)(=O)O,outcome,[9],inactive
O=C(O)c1cccc(N(Cc2cccnc2)c2ccc(OC(F)F)c(OC(F)F)c2)c1,outcome,[11],inactive
same,outcome,[7],inactive
same,outcome,[8],inactive
Cc1c2ccccc2c(C)c2c1ccc1ccccc12,outcome,[9],inactive
CCCCCCCCCCCCc1ccccc1S(=O)(=O)O,AC50,[10],9.88 µM (active)
same,AC50,[3],12.6 µM (active)
same,AC50,[4],18.1 µM (active)
same,AC50,[11],26 µM (active)
O=C(c1ccc(O)cc1O)c1ccc(O)cc1O,AC50,[10],22.2 µM (active)
same,AC50,[3],25 µM (active)
same,outcome,[11],inactive
c1ccc2[nH]c(-c3cscn3)nc2c1,AC50,[10],17 µM (active)
same,outcome,[5],inactive
N#C[C@@H]1CC(F)(F)CN1C(=O)CNC1CC2CCC(C1)N2c1ncccn1 (some centres undefined),outcome,[3],inactive
COc1ccc2c(c1)c(CC(=O)O)c(C)n2C(=O)c1ccc(Cl)cc1,outcome,[9],inactive
